Compound activity as filed in PubChem BioAssay.
BLM inh-1: blocks DNA unwinding by human BLM helicase; Potency, µM (top dose mostly 56.1 µM), most hits filed as inhibitors; actives 0.2% (n = 350,000); P54132; recombinant BLM DNA unwinding, fluorescence dequenching; note: nearly all actives have a fitted effect of over 35% in size
RECQ1 inh-1: inhibitors of human RECQ1 DNA helicase; P46063; RECQ1 DNA unwinding, red fluorescence kinetic read; Potency, µM (highest dose often 57.3 µM), usual class: inhibitors; actives 0.54% (n = 240,000); note: nearly all actives have a fitted effect of over 30% in size
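50 nM RECQ1T1 preincubated 15 min with compound in Tris pH 8.0 buffer with MgCl2, DTT, Tween-20 and 2.5 ug/ml poly(dI-dC); started with 200 nM TAMRA/BHQ-2 forked duplex and 2 mM ATP. Unwinding read as fluorescence (525/598 nm), two reads 2 h apart.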
APE1 inh-1: blocks human APE1 abasic DNA cleavage | P27695 | recombinant APE1, TAMRA/BHQ-2 abasic DNA cleavage fluorescence | Potency, µM (doses to about 65.8 µM), most hits filed as inhibitors | actives 0.35% (n = 350,000); note: nearly all actives have a fitted effect of over 55% in size
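Quantitative HTS: incision of a TAMRA/BHQ-2 double-stranded substrate bearing a tetrahydrofuran abasic site by 0.75 nM APE1 raises fluorescence. Substrate 50 nM final, added after 15 min compound preincubation at room temperature; progress as third-minus-first kinetic read difference.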
TDP1 block: inhibitors of human tyrosyl-DNA phosphodiesterase TDP1 | recombinant TDP1, AlphaScreen DNA substrate cleavage | Potency, µM (highest dose often 130 µM), usual class: inhibitors | actives 0.28% (n = 350,000); note: nearly all actives have a fitted effect of over 40% in size
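Steps: enzyme plus compound, 15 min RT; add biotin/phosphotyrosine-FITC oligonucleotide (15 nM final), react 5 min; add donor/acceptor beads (10 ug/ml final), 10 min; read AlphaScreen. Tdp1 at 1 nM final.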
L3MBTL1 inh: L3MBTL1 (human) inhibition; AlphaScreen L3MBTL1–H3K9me1 peptide binding; actives 0.66% (n = 230,000); Q9Y468; AID 485360; Potency, µM (series often up to 57.1 µM), usual class: inhibitors; note: nearly all actives have a fitted effect of over 60% in size
Target sequence (Q9Y468 whole entry, looked up): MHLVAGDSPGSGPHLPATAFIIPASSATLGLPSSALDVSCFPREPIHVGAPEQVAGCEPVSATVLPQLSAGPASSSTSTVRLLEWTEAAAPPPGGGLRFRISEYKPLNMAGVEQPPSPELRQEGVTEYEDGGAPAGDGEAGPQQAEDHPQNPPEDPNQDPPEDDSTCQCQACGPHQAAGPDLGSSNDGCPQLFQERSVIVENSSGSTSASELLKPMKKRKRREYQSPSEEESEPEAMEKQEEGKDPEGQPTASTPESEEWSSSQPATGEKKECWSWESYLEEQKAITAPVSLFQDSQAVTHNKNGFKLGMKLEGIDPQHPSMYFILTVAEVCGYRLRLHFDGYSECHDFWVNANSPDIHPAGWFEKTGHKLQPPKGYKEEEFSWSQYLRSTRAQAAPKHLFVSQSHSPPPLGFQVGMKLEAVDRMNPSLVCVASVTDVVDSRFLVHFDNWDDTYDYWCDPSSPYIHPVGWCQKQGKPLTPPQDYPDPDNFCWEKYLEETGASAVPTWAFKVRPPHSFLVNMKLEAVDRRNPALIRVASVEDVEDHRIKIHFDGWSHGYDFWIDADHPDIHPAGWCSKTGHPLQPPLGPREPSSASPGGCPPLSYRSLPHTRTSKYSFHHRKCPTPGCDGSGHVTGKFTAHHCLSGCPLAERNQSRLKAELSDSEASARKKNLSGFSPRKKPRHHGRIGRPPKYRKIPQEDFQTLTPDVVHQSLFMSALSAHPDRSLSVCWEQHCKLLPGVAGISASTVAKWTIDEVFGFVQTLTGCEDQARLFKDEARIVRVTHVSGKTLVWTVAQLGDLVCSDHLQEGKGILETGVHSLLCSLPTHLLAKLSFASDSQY
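AlphaScreen proximity signal between nickel-chelate acceptor and streptavidin donor beads (final 10 ug/mL) reports binding of 50 nM L3MBTL1 to 75 nM biotin-H3 K9me1 peptide; complex incubated with compounds 30 min at room temperature; cefsulodin titration as control.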
KDM4E inh: blocks human JMJD2E demethylase activity; AID 2147; Potency, µM (top dose mostly 57.1 µM), most hits filed as inhibitors; B2RXH2; actives 1.6% (n = 230,000); JMJD2E catalytic domain, FDH-coupled NADH fluorescence (FDH is formaldehyde dehydrogenase); note: nearly all actives have a fitted effect of over 50% in size
DNA dye displace: DNA dye displacement counter-screen activity | shares compounds with APE1 inh-1 | DNA fluorescent dye displacement counterscreen, fluorescence | Potency, µM (doses to about 28.5 µM), usual class: inhibitors | actives 7% (n = 480);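 note: loss of thiazole orange fluorescence as the dye is displaced from duplex DNA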
EndoIV counter: Endo IV (E. coli) inhibition counter-screen. shares compounds with APE1 inh-1. E. coli Endo IV, fluorogenic AP-site DNA cleavage. Potency, µM (highest dose often 27.1 µM), usual class: inhibitors. actives 4% (n = 560). AID 2565
APE1 inh-2: confirmation of inhibitors of human APE1 endonuclease | purified APE1, fluorogenic abasic-site DNA cleavage | Potency, µM (top dose mostly 57.1 µM), usual class: inhibitors | actives 44% (n = 750) | shares compounds with APE1 inh-1; note: nearly all actives have a fitted effect of over 30% in size
APE1 FP inh: APE1 (human) DNA binding inhibition, fluorescence polarization | shares compounds with APE1 inh-1 | APE1 binding to TAMRA-labelled double-stranded DNA, fluorescence polarization displacement | Potency, µM (top dose mostly 28.5 µM), usual class: inhibitors | actives 7% (n = 480)
BLM inh-2: confirmation of inhibitors of human Bloom syndrome helicase BLM. shares compounds with BLM inh-1. BLM DNA unwinding, fluorescence quenching, biochemical. Potency, µM, usual class: inhibitors. actives 40% (n = 220);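 note: strand separation dequenches TAMRA so unwinding raises red fluorescence; series mostly up to about 69 µM; nearly all actives have a fitted effect of over 45% in size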
RECQ1 inh conf: confirmation of human RECQ1 helicase inhibitors. shares compounds with RECQ1 inh-1. RECQ1 helicase DNA unwinding, fluorescence. Potency, µM (highest dose often 229 µM), usual class: inhibitors. actives 28% (n = 610). AID 2708; note: nearly all actives have a fitted effect of over 45% in size
RECQ1 ADP FP: counter-screen for RECQ1 inhibitors: ADP displacement. shares compounds with RECQ1 inh-1. ADP fluorescence polarization displacement counterscreen. Potency, µM (highest dose often 228 µM), usual class: inhibitors. actives 27% (n = 530). AID 2711; note: nearly all actives have a fitted effect of over 45% in size
RECQ1 inh-2: confirmation of human RECQ1 helicase inhibitors; shares compounds with RECQ1 inh-1; recombinant RECQ1 DNA unwinding, red fluorescence; Potency, µM (highest dose often 119 µM), usual class: inhibitors; actives 15% (n = 1,100); note: nearly all actives have a fitted effect of over 50% in size
Numbers stand for hits; n = inactive; u = inconclusive; x = no result given; ! = not active in a repeat; [ ] = dose if it differs, or a comment. The sample as a whole holds a higher share of hits than the screen did. Unless noted, calls come from the whole dose curve; as a rule, active = well fitted curve in the direction sought with a large enough effect; inconclusive = small, poorly fitted or top-dose-only effect, or another doubt; inactive = no such curve, though single readings can be large; an effect the other way counts as inactive or inconclusive.

SMILES	BLM inh-1	RECQ1 inh-1	APE1 inh-1	TDP1 block	L3MBTL1 inh	KDM4E inh	DNA dye displace	EndoIV counter	APE1 inh-2	APE1 FP inh	RECQ1 inh conf	RECQ1 inh-2	others
CCc1ccc(/C=C/C(=O)c2cc(Br)ccc(=O)c2O)cc1	n	u	u	n	x	u	x	x	x	x	x	u
Cc1nnc(NC(=O)CCSCCC(=O)Nc2nnc(C)s2)s1	n	u	u	32µM	u	n	x	x	40µM	x	x	16µM
Cc1cccc(C(=O)N=c2c(C#N)cc3c(=O)n4cccc(C)c4nc3n2Cc2ccco2)c1	n	u	u	16µM	x	u	x	x	n	x	x	n
O=C(COC(=O)c1ccccc1O)NCCCc1ccccc1	n	n	u	n	x	n	x	x	x	x	x	x
COCCCNc1c2c3c(cccc3[nH]c1=O)C(=O)c1ccccc1-2	n	25µM	u	n	x	n	x	13µM	u	4µM	x	56µM
C/C(=N/Nc1ncc(Br)cn1)c1ccc(Br)cc1	n	x	n	n	n	x	x	x	x	x	x	x
Cc1cc(C)n(Cc2ccc(C(=O)O)cc2)n1	n	n	n	n	x	n	x	x	x	x	x	x
CCCCn1c(SCC(=O)NCc2ccco2)nc2ccc(N3CCOCC3)cc2c1=O	n	u	n	n	n[11.4 µM]	u	x	x	x	x	x	u
C=C1c2cccc(O)c2C(O)=C2C(=O)[C@@]3(O)C(O)=C(C(N)=O)C(=O)[C@@H](N(C)C)[C@@H]3[C@@H](O)[C@H]12	n	u	x	x	x	u	n	n	n	u	u	x	RECQ1 ADP FP=14µM
CC1(OC(=O)c2cccs2)C(=O)C=C2C=C3CCCN3C=C2C1=O (stereo not given)	22µM	25µM	8.9µM	x	x	5.6µM	n	n	u	n	35µM	u	RECQ1 ADP FP=35µM
O=C1NC(=S)SC1=C1CCCC1	u	7.9µM	10µM	x	x	n	n	n	u	n	u	x	RECQ1 ADP FP=45µM
COc1ccc(CCn2c3c(c(=O)[nH]c2=O)C(NC(=O)c2ccccc2OC)(C(F)(F)F)C(=O)N3)cc1OC (stereo not given)	n	x	x	n	x	x	x	x	x	x	x	x
COc1ccc(CCn2c(O)cc3nn(-c4nc5ccccc5s4)c(=O)c-3c2C)cc1	n	25µM	32µM	x	u	28µM	u	n	16µM	n	n	n	RECQ1 ADP FP=n
NNC(=O)c1cc(-c2cccs2)nc2ccccc12	n	n	n	n	n	u	x	x	x	x	x	x
CCCCC1=CC2=C(c3ccco3)C(=O)C(C)(OC(=O)c3ccc(OC)cc3)C(=O)C2=CN1Cc1ccco1 (stereo not given)	u	6.3µM!	7.1µM	x	x	13µM!	n	n	u	n	x	n
O=c1/c(=C/c2ccco2)sc2nc(-c3ccccc3Br)nn12	n	16µM	22µM	n	u	25µM	n	n	u	n	n	u	RECQ1 ADP FP=n
C=C1CC[C@@H]2[C@](C)(CC[C@@H](O)[C@]2(C)CO)[C@@H]1C/C=C1/C(=O)OC[C@H]1O	x	x	x	x	x	x	x	x	x	x	x	x	BLM inh-2=n
Cc1ccc(N=C2NC(=O)/C(=C/C=C/c3ccco3)S2)cc1	16µM	18µM	18µM	n	u	25µM	13µM	u	u	n	u	u
CCOC(=O)c1c(C)n(-c2ccccc2)c2ccc(OC(=O)c3ccc(OCC)c(OCC)c3)cc12	n	x	x	n[12.3 µM]	x	x	x	x	x	x	x	x
N#CC(C#N)=C1NC2(CCCCC2)Cc2ccccc21	n	n	n	x	n	n	x	x	x	x	x	x
O=C(c1ccc2nc(-c3ccco3)c(-c3ccco3)nc2c1)N1CCN(c2ncccn2)CC1	u	n	u	x	n	u	u	n	u	n	x	x
CS(=O)(=O)N1Cc2ccccc2CC1C(=O)OCC(=O)Nc1ccc2ccccc2c1 (stereo not given)	n	n	u	n	x	n	u	u	u	u	x	x
N=C1/C(=C\c2ccc(-c3cccc(C(=O)O)c3)o2)C(=O)N=C2SC=C(c3ccccc3)N12	n	u	40µM	50µM	22µM	u	x	x	40µM	x	x	u
O=C(CSc1nnc(-c2ccco2)o1)c1ccccc1	n	n	n	n	u	n	x	x	x	x	x	x
Cc1ccc(C)n1Cc1ccc(C(=O)O)cc1	n	7.1µM	3.5µM	3.5µM	u	4.5µM	x	x	14µM	x	20µM	x
SMILES	BLM inh-1	RECQ1 inh-1	APE1 inh-1	TDP1 block	L3MBTL1 inh	KDM4E inh	DNA dye displace	EndoIV counter	APE1 inh-2	APE1 FP inh	RECQ1 inh conf	RECQ1 inh-2	others
CC(=O)Nc1sc2c(c1-c1nc3ccccc3s1)CCN(C(C)C)C2	n	u	13µM	x	n	u	n	13µM	3.5µM	2.5µM	x	45µM	BLM inh-2=n
CCOc1ccccc1-c1nnc2n1N=C(c1ccc(OC)c(OC)c1)CS2	n	n	10µM	n	x	x	u	n	n	u	n	x
O=C(Nc1cccc(C(F)(F)F)c1)c1cc2nc(-c3ccccc3)cc(C(F)(F)F)n2n1	n	x	x	n[12.3 µM]	x	x	x	x	x	x	x	x
Cc1cc(C)c2c(=O)n(CC(=O)NC3CCCC3)sc2n1	n	n	n	x	n	u	x	x	x	x	x	x
CC(=O)[C@]1(O)Cc2c(O)c3c(c(O)c2[C@@H](O[C@H]2C[C@H](N)[C@H](O)[C@H](C)O2)C1)C(=O)c1ccccc1C3=O	n	28µM	20µM	n	x	u	n	n	16µM	2.8µM	35µM	x	BLM inh-2=n;RECQ1 ADP FP=0.56µM
O=C(CSC1CC(=O)N(CC(c2ccccc2)c2ccccc2)C1=O)Nc1ccc(Cl)cc1 (stereo not given)	n	u	u	n	n	n	n	u	u	n	x	u
CCCOc1ccccc1-c1nc2n[nH]nc2c(=O)[nH]1	n	n	n	n	x	n	n	n	n	n	x	x
NC(=O)c1ccc(-n2nnnc2SCC(=O)c2ccc(O)c(O)c2)cc1	n	8.9µM	4µM	x	u	0.71µM	n	n	11µM	n	x	u
CCN(c1ccccc1)S(=O)(=O)c1cc(C(=O)O)ccc1C	n	28µM	16µM	22µM	u	n	x	x	32µM	x	x	u
